A selection: hits, their analogues and other compounds. The true share with any hit is near 4.1%.
LEDGF integ inh – blockers of LEDGF/p75-dependent integrase strand transfer – biochemical, TR-FRET, high throughput, primary screen. HIV-1 integrase (with human LEDGF/p75). TR-FRET IN-LEDGF/p75 DNA integration, Eu/Cy5. 370,000 compounds, 0.64% hits. inhibition, % at 3.7 µM;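 active = inhibition above the screen-wide mean plus 3 SD, cut at about 13% in these data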;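 note: signal is the Cy5 over europium emission ratio at 671 and 618 nm; 0% = plate median of compound wells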
PRMT1 inh – PRMT1 methyltransferase inhibitors, primary screen, biochemical, fluorescence polarization | Protein arginine N-methyltransferase 1 (Homo sapiens), Q99873 | recombinant PRMT1, activity-based probe fluorescence polarization | inhibition, % at 2.79 µM | 370,000 compounds, 1.3% hits | AID 652257, 2013;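 active = inhibition above about 21% made by adding two undisclosed values, limit read from the data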
ABHD5 PLIN5 PPI – ABHD5-PLIN5 interaction inhibitors, primary screen, cell lysate, split luciferase complementation, luminescence; inhibition, % at 4 µM; 360,000 compounds, 0.78% hits; Split G. princeps luciferase complementation, 4 h;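 active = inhibition above the mean inhibition across every tested compound plus 3 SD, cut at about 22% in these data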;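 note: 0% = DMSO only wells and the 100% control is not disclosed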
rCAG RNA binder – binders of r(CAG) RNA repeats, primary screen, biochemical, fluorescence | inhibition, % at 3 µM | 370,000 compounds, 1.3% hits | r(CAG) RNA repeat, TO-PRO-1 dye displacement fluorescence | AID 651821, 2012;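 active = inhibition above the plate cutoff, the mean of all test compounds on that plate plus 3 SD, cut at about 35% in these data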;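 note: 0% = DMSO alone and 100% = 100 µM mitoxantrone as full dye displacement; higher means more dye released from RNA so lower well fluorescence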
UHRF1 binding – UHRF1 methylated DNA binding inhibitors, primary screen, counter-screen for MBD2 inhibitor project, biochemical, TR-FRET, human UHRF1, single concentration | E3 ubiquitin-protein ligase UHRF1 (Homo sapiens), Q96T88 | UHRF1 binding to methylated oligo | inhibition, % at 4.4 µM | 370,000 compounds, 0.75% hits | AID 687016, 2013; in the data active = inhibition above about 21%;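 note: UHRF1 SRA domain binding a hemimethylated CpG hairpin DNA probe; 0% = median of test compound wells and 100% = reference inhibitor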
MBD2 inh – inhibitors of MBD2 binding to methylated DNA, primary screen, biochemical, TR-FRET, DNA-binding domain, human. MBD2 binding to methylated oligonucleotide. inhibition, % at 4.4 µM. 370,000 compounds, 0.31% hits. AID 686964, 2013; in the data active = inhibition above about 13%
* marks the source's active call; other numbers are inactive results.

For O=C(Cc1cccs1)NC1CCCCN(Cc2ccc(Cl)cc2)C1=O (configuration not stated) the results were LEDGF integ inh 1.2, PRMT1 inh -1.5, rCAG RNA binder 3.7, UHRF1 binding 3.4 and MBD2 inh -0.6.
Screening COC1(OC)C(/C=C/c2ccc(C)cc2)C(C#N)(C#N)C1(OC)OC (configuration not stated) returned LEDGF integ inh 0.6, PRMT1 inh 3.4, ABHD5 PLIN5 PPI 22.0*, rCAG RNA binder 0.1, UHRF1 binding 21.1* and MBD2 inh 8.5.
Screening CCOc1ccc(CCNC(=O)c2cc3ccsc3n2C)cc1OCC returned LEDGF integ inh -0.2, PRMT1 inh 2.4, rCAG RNA binder 3.0, UHRF1 binding 2.3 and MBD2 inh 8.5.
CC(=O)N1CCN(c2ccc(NCc3ccc(Br)o3)cc2)CC1 was read as LEDGF integ inh 28.1*, PRMT1 inh 4.7, ABHD5 PLIN5 PPI -11.9, rCAG RNA binder -2.1, UHRF1 binding -2.9 and MBD2 inh -4.9.
Screening CN1CCN(c2nc3c(c(=O)n(C)c(=O)n3C)n2Cc2ccccc2F)CC1 returned LEDGF integ inh -4.2, PRMT1 inh -3.2, ABHD5 PLIN5 PPI 3.4, rCAG RNA binder -8.7, UHRF1 binding 60.0* and MBD2 inh 1.0.
For Nn1c(SCC(=O)Nc2nccs2)nnc1-c1cc(-c2ccc(F)cc2)n[nH]1 the results were LEDGF integ inh -0.9, PRMT1 inh -3.1, rCAG RNA binder 5.5, UHRF1 binding -0.8 and MBD2 inh -4.7.
Screening O=C(NN=Cc1ccc2c(c1)OCO2)NN=Cc1ccc2c(c1)OCO2 returned LEDGF integ inh 3.9, PRMT1 inh -6.9, ABHD5 PLIN5 PPI 0.1, rCAG RNA binder 1.3, UHRF1 binding -2.1 and MBD2 inh -7.1.
For O=C(COc1ccc2c3c(c(=O)oc2c1)CCCC3)NC(Cc1ccc(Cl)cc1)C(=O)O (configuration not stated) the results were LEDGF integ inh -1.3, PRMT1 inh 6.6, ABHD5 PLIN5 PPI -0.1, rCAG RNA binder 37.8*, UHRF1 binding -0.6 and MBD2 inh 4.0.
Screening Cc1nn(CCC(=O)NNC(=O)Nc2ccccc2F)c(C)c1[N+](=O)[O-] returned LEDGF integ inh 1.5, PRMT1 inh -1.4, rCAG RNA binder 0.9, UHRF1 binding -0.9 and MBD2 inh -2.8.
For CC(=O)NC1(C(F)(F)F)N=C(c2ccccc2)NC1=O (configuration not stated) the results were LEDGF integ inh -1.3, PRMT1 inh 2.7, ABHD5 PLIN5 PPI -2.5, rCAG RNA binder -1.5, UHRF1 binding 22.6* and MBD2 inh 3.4.
Cc1cc(C)cc(CC(=O)N2CCC2(C)C(=O)NS(=O)(=O)c2ccccc2C)c1 (configuration not stated) was read as LEDGF integ inh 0.7, PRMT1 inh -0.1, ABHD5 PLIN5 PPI -6.5, rCAG RNA binder 16.5, UHRF1 binding 1.7 and MBD2 inh 0.4.
Screening O=C(O)C1=NN(c2cc(Cl)c(S(=O)(=O)O)cc2Cl)C(=O)C1 returned LEDGF integ inh 10.9, PRMT1 inh 5.9, ABHD5 PLIN5 PPI 5.6, rCAG RNA binder 4.7, UHRF1 binding 30.9* and MBD2 inh 6.8.
Screening C/C(=N\NC(=O)c1cc(O)cc(O)c1)c1ccc(NC(=O)Cc2ccccc2)cc1 returned LEDGF integ inh 15.6*, PRMT1 inh 6.6, ABHD5 PLIN5 PPI -1.5, rCAG RNA binder 19.7, UHRF1 binding 46.2* and MBD2 inh 11.9.
`O=C(c1ccccc1OCc1ccccc1)N(Cc1ccccn1)CC1CCCO1` (configuration not stated) gave LEDGF integ inh -1.8, PRMT1 inh -0.1, rCAG RNA binder 4.4, UHRF1 binding -1.7 and MBD2 inh -0.5.
For CC(=O)C1=C(C)N(Cc2ccc(F)cc2)C(=S)NC1c1ccc(Br)cc1 (configuration not stated) the results were LEDGF integ inh 1.5, PRMT1 inh -1.4, rCAG RNA binder 2.3, UHRF1 binding -1.3 and MBD2 inh 1.9.
Screening O=C(c1ccc2c3c(cccc13)CC2)C1CCCN(Cc2cccnc2)C1 (configuration not stated) returned LEDGF integ inh -2.6, PRMT1 inh 0.9, ABHD5 PLIN5 PPI 5.1, rCAG RNA binder -7.2, UHRF1 binding -1.1 and MBD2 inh -0.6.
Cc1ccc(C)c(NC(=O)COC(=O)CNC(=O)C2CCCCC2)c1 was read as LEDGF integ inh -2.8, PRMT1 inh -2.3, ABHD5 PLIN5 PPI -14.6, rCAG RNA binder -0.5, UHRF1 binding 52.5* and MBD2 inh 0.3.
For CC(C)(C)OC(=O)N1CCC[C@@H]1C(=O)N1CCC[C@@H]1C(=O)NCc1ccccc1 the results were LEDGF integ inh 2.2, PRMT1 inh 1.8, rCAG RNA binder 0.3, UHRF1 binding 16.1 and MBD2 inh 14.8*.
`COc1ccccc1/C=C\C=N\n1c(-c2ccc(Cl)cc2)n[nH]c1=S` gave LEDGF integ inh 0.9, PRMT1 inh 12.3, ABHD5 PLIN5 PPI -3.5, rCAG RNA binder 12.8, UHRF1 binding 0.9 and MBD2 inh 5.5.
For COC(=O)[C@]12CCCCC=C1N(Cc1ccc(OC)cc1)C(=O)[C@@H]2CC(=O)N1CCCC1 the results were LEDGF integ inh -4.3, PRMT1 inh 7.7, rCAG RNA binder -0.5, UHRF1 binding 2.5 and MBD2 inh 1.6.
`CS(=O)(=O)N(CC(=O)NC1CCCCCC1)Cc1ccc(Cl)cc1` gave LEDGF integ inh -2.5, PRMT1 inh 1.5, ABHD5 PLIN5 PPI 4.6, rCAG RNA binder -4.6, UHRF1 binding 48.6* and MBD2 inh -1.2.
For CC1(C)CC(=O)C=C(c2ccc(COC(=O)c3ccc(Br)cc3)cc2)C1=O the results were LEDGF integ inh 1.9, PRMT1 inh 1.7, rCAG RNA binder 2.6, UHRF1 binding -1.9 and MBD2 inh 1.2.
For COc1ccc(OC)c2c1C(=O)c1ccccc1C2=O the results were LEDGF integ inh 6.9, PRMT1 inh 52.3*, rCAG RNA binder -13.3, UHRF1 binding -4.1 and MBD2 inh -1.7.
Screening Cc1ccc(-c2csc3ncnc(NS(=O)(=O)c4ccc(Cl)cc4)c23)cc1 returned LEDGF integ inh -2.7, PRMT1 inh 1.2, ABHD5 PLIN5 PPI 4.9, rCAG RNA binder 15.0, UHRF1 binding 4.6 and MBD2 inh -1.8.
For CN(CCNC(=O)CCCOc1cc(=O)n(C)c2ccccc12)Cc1ccccc1 the results were LEDGF integ inh 0.9, PRMT1 inh -0.7, ABHD5 PLIN5 PPI 0.9, rCAG RNA binder -10.4, UHRF1 binding 20.9* and MBD2 inh 6.3.

Source: PubChem
